Experimental data: PubChem BioAssay AID588432 (Broad Institute, 2011)
Activity calls are given as the source filed them.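 Rule for the calls: active = luciferase inhibitors whose fitted dose curve gives a half-maximal potency within ten times the top tested dose; inconclusive = flat curve with 30 to 70% inhibition, or a poor fit; inactive = the rest.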

Assay: luciferase inhibitors in kinase-free ADP detection – biochemical, luminescence, cherry-pick, set 04, artefact control for Dyrk1A inhibitor project, dose response (AID 588432)
Details: ADP-Glo luminescence without kinase, luciferase artifact; series mostly up to 12 µM

| Structure (SMILES) | outcome |
| --- | --- |
| Cc1csc(CNc2ncnc3ccc(-c4ccc5c(ccn5C)c4)cc23)c1 | inactive |
| Cc1ccc(CN(C)c2ncnc3ccc(-c4ccc5c(c4)OCO5)cc23)o1 | inactive |
| CS(=O)(=O)CCNCc1ccc(-c2ccc3ncnc(Nc4ccc(OCc5cccc(F)c5)c(Cl)c4)c3c2)o1 | inactive |
| Cc1cccc(CNc2ncnc3ccc(-c4cccc(Cl)c4)cc23)c1 | inactive |
| Cc1csc(CN(C)c2ncnc3ccc(-c4ccc5c(c4)OCO5)cc23)n1 | inactive |
| Cc1nc(CNc2ncnc3ccc(-c4ccoc4)cc23)cs1 | inactive |
| Clc1cc(Cl)cc(CNc2ncncc2-c2ccc3c(c2)OCO3)c1 | inactive |
| COc1ccc(-c2nccc(NCc3ccc(C)cc3)n2)cc1 | inactive |
| Clc1ccc(CNc2nccc(-c3ccc4c(c3)OCCO4)n2)cc1Cl | inactive |
| Brc1cc(Br)cc(CNc2nccc(-c3ccc4c(c3)OCO4)n2)c1 | inactive |
| Cc1occc1CNc1ncnc2ccc(-c3ccc4c(c3)OCO4)cc12 | inactive |
| FC(F)(F)c1cc(Br)cc(Nc2nccc(-c3ccc4c(c3)OCO4)n2)c1 | inactive |
| Cc1ccc(CNc2ncnc3ccc(-c4ccc5c(c4)OCO5)cc23)o1 | inactive |
| Clc1cc(Cl)cc(CNc2nccc(-c3ccc4c(c3)OCO4)n2)c1 | inactive |
| Cn1ccc2cc(-c3ccc4ncnc(NCc5ccc6c(c5)OCO6)c4c3)ccc21 | inactive |
| Brc1ccc(CNc2nccc(-c3ccc4c(c3)OCO4)n2)cc1Br | inactive |
| c1coc(CCNc2ncnc3ccc(-c4ccc5c(c4)OCO5)cc23)c1 | inactive |

| Structure (SMILES) | outcome |
| --- | --- |
| Clc1ccc(CNc2nccc(-c3ccc4c(c3)OCO4)n2)cc1Cl | inactive |
| Clc1ccc(CNc2nccc(-c3ccc4[nH]ncc4c3)n2)cc1Cl | inactive |
| Cc1c(-c2ccnc(NCc3ccc(Cl)cc3)n2)sc(=O)n1C | inactive |
| Cc1nc(CN(C)c2ncnc3ccc(-c4ccc5c(c4)OCO5)cc23)cs1 | inactive |
| CN(Cc1ccco1)c1ncnc2ccc(-c3ccc4c(c3)OCO4)cc12 | inactive |
| c1cncc(CNc2nccc(-c3ccc4cn[nH]c4c3)n2)c1 | inactive |
| Cc1noc(CN(C)c2ncnc3ccc(-c4ccc5c(c4)OCO5)cc23)n1 | inactive |
| CCN(Cc1cccs1)c1ncnc2ccc(-c3ccc4c(c3)OCO4)cc12 | inactive |
| c1cncc(CNc2nccc(-c3ccc4[nH]ncc4c3)n2)c1 | inactive |
| Clc1ccc(CNc2ncncc2-c2ccc3c(c2)OCO3)cc1 | inactive |
| c1cc(-c2ccc3c(c2)OCO3)nc(Nc2ccc3c(c2)OCO3)n1 | inactive |
| CCOC(=O)c1ccc(-c2ccc3ncnc(N(C)Cc4sccc4C)c3c2)o1 | inactive |
| COc1cc(-c2ccc3ncnc(NCCc4cnc[nH]4)c3c2)cc(OC)c1OC | inactive |
| c1cncc(CNc2cc(-c3ccc4c(c3)OCO4)ncn2)c1 | inactive |
| O=[N+]([O-])c1cc(Nc2nccc(-c3ccc4c(c3)OCO4)n2)cc(C(F)(F)F)c1 | inactive |
| Cc1ccsc1CN(C)c1ncnc2ccc(-c3ccc(CO)o3)cc12 | inactive |
| Cc1ccc(CNc2ncnc3ccc(-c4ccoc4C)cc23)o1 | inactive |
